# Measurements: PMC11006913
# What was measured:
# Test in all cases: PBM; 200 nM protein, PBS
# Settings in all cases: dsDNA, one strand shown
# HESX1 [1] = target: HESX1 (Homo sapiens, UniProt Q9UBX0 95-180, R165K)
# SHOX [2] = target: SHOX (Homo sapiens, UniProt O15266 103-189)
# ALX4 = ALX4 (Homo sapiens, UniProt Q9H161 200-286, Q225E)
# HESX1 [3] = target: HESX1 (Homo sapiens, UniProt Q9UBX0 95-180)
# MSX2 = MSX2 (Homo sapiens, UniProt P35548 130-214, R199I)
# ALX1 [4] = target: ALX1 (Homo sapiens, UniProt Q15699 118-204, L144V)
# ALX3 [5] = target: ALX3 (Homo sapiens, UniProt O95076 139-225, N203Q)
# SHOX [6] = target: SHOX (Homo sapiens, UniProt O15266 103-189, R173C)
# ALX1 [7] = target: ALX1 (Homo sapiens, UniProt Q15699 118-204, L144R)
# ALX3 [8] = target: ALX3 (Homo sapiens, UniProt O95076 139-225)
# PROP1 [9] = target: PROP1 (Homo sapiens, UniProt O75360 56-141)
# HESX1 [10] = target: HESX1 (Homo sapiens, UniProt Q9UBX0 95-180, R109Q)
# PROP1 [11] = target: PROP1 (Homo sapiens, UniProt O75360 56-141, R99H)
# ALX3 [12] = target: ALX3 (Homo sapiens, UniProt O95076 139-225, L168Q)
# HESX1 [13] = target: HESX1 (Homo sapiens, UniProt Q9UBX0 95-180, P111T)
# ALX3 [14] = target: ALX3 (Homo sapiens, UniProt O95076 139-225, L168V)
# PROP1 [15] = target: PROP1 (Homo sapiens, UniProt O75360 56-141, F88S)
# HESX1 [16] = target: HESX1 (Homo sapiens, UniProt Q9UBX0 95-180, F115L)
# ALX1 [17] = target: ALX1 (Homo sapiens, UniProt Q15699 118-204)
# ALX3 [18] = target: ALX3 (Homo sapiens, UniProt O95076 139-225, N203S)
# Chain of ALX3 (Homo sapiens, UniProt O95076 139-225, N203S) (O95076 139-225 N203S): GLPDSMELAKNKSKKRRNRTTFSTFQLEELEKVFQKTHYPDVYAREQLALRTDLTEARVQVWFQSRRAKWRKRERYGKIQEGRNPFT
# Chain of ALX1 (Homo sapiens, UniProt Q15699 118-204) (Q15699 118-204): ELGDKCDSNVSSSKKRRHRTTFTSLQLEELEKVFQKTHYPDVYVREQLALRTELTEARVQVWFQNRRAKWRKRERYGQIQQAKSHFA
# Chain of SHOX (Homo sapiens, UniProt O15266 103-189) (O15266 103-189): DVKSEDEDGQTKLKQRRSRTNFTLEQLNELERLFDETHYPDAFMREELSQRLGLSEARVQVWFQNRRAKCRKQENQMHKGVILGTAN
# Chain of PROP1 (Homo sapiens, UniProt O75360 56-141, F88S) (O75360 56-141 F88S): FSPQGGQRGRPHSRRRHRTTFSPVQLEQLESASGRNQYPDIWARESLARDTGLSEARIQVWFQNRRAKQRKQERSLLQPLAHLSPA
# Chain of HESX1 (Homo sapiens, UniProt Q9UBX0 95-180, F115L) (Q9UBX0 95-180 F115L): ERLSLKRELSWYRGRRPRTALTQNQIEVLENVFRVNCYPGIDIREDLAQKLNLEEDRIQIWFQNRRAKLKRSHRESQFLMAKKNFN
# Chain of HESX1 (Homo sapiens, UniProt Q9UBX0 95-180) (Q9UBX0 95-180): as the sequence (Q9UBX0 95-180 F115L) above, with L21F counted along it
# Chain of ALX4 (Q9H161 200-286 Q225E): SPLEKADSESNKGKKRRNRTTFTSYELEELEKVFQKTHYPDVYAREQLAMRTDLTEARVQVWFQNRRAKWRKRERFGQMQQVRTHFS
# Chain of HESX1 (Homo sapiens, UniProt Q9UBX0 95-180, P111T) (Q9UBX0 95-180 P111T): as the sequence (Q9UBX0 95-180 F115L) above, with P17T, L21F counted along it
# Chain of ALX3 (Homo sapiens, UniProt O95076 139-225) (O95076 139-225): as the sequence (O95076 139-225 N203S) above, with S65N counted along it
# Chain of HESX1 (Homo sapiens, UniProt Q9UBX0 95-180, R165K) (Q9UBX0 95-180 R165K): as the sequence (Q9UBX0 95-180 F115L) above, with L21F, R71K counted along it
# Chain of MSX2 (P35548 130-214 R199I): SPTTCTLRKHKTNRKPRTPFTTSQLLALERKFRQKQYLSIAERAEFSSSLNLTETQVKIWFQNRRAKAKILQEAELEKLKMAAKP
# Chain of ALX1 (Homo sapiens, UniProt Q15699 118-204, L144R) (Q15699 118-204 L144R): as the sequence (Q15699 118-204) above, with L27R counted along it
# Chain of PROP1 (Homo sapiens, UniProt O75360 56-141, R99H) (O75360 56-141 R99H): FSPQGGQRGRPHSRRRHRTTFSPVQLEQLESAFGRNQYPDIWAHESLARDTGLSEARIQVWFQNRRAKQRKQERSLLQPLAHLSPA
# Chain of ALX1 (Homo sapiens, UniProt Q15699 118-204, L144V) (Q15699 118-204 L144V): as the sequence (Q15699 118-204) above, with L27V counted along it
# Chain of HESX1 (Homo sapiens, UniProt Q9UBX0 95-180, R109Q) (Q9UBX0 95-180 R109Q): as the sequence (Q9UBX0 95-180 F115L) above, with R15Q, L21F counted along it
# Chain of SHOX (Homo sapiens, UniProt O15266 103-189, R173C) (O15266 103-189 R173C): as the sequence (O15266 103-189) above, with R71C counted along it
# Chain of ALX3 (Homo sapiens, UniProt O95076 139-225, L168V) (O95076 139-225 L168V): as the sequence (O95076 139-225 N203S) above, with L30V, S65N counted along it
# Chain of ALX3 (Homo sapiens, UniProt O95076 139-225, N203Q) (O95076 139-225 N203Q): as the sequence (O95076 139-225 N203S) above, with S65Q counted along it
# Chain of ALX3 (Homo sapiens, UniProt O95076 139-225, L168Q) (O95076 139-225 L168Q): as the sequence (O95076 139-225 N203S) above, with L30Q, S65N counted along it
# Chain of PROP1 (Homo sapiens, UniProt O75360 56-141) (O75360 56-141): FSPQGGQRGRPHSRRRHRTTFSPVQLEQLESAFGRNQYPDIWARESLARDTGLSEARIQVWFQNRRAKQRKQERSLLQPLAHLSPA
Sequence,binding signal (HESX1 [1]),binding signal (SHOX [2]),binding signal (ALX4),binding signal (HESX1 [3]),binding signal (MSX2),binding signal (ALX1 [4]),binding signal (ALX3 [5]),binding signal (SHOX [6]),binding signal (ALX1 [7]),binding signal (ALX3 [8]),binding signal (PROP1 [9]),binding signal (HESX1 [10]),binding signal (PROP1 [11]),binding signal (ALX3 [12]),binding signal (HESX1 [13]),binding signal (ALX3 [14]),binding signal (PROP1 [15]),binding signal (HESX1 [16]),binding signal (ALX1 [17]),binding signal (ALX3 [18])
TAATTACA,"12.5 upbm affinity estimate (log intensity, higher = more binding, comparable within an allelic series)","12.1 upbm affinity estimate (log intensity, higher = more binding, comparable within an allelic series)","13.5 upbm affinity estimate (log intensity, higher = more binding, comparable within an allelic series)","12.6 upbm affinity estimate (log intensity, higher = more binding, comparable within an allelic series)","13.1 upbm affinity estimate (log intensity, higher = more binding, comparable within an allelic series)","11.9 upbm affinity estimate (log intensity, higher = more binding, comparable within an allelic series)","8.51 upbm affinity estimate (log intensity, higher = more binding, comparable within an allelic series)","9.87 upbm affinity estimate (log intensity, higher = more binding, comparable within an allelic series)","11.5 upbm affinity estimate (log intensity, higher = more binding, comparable within an allelic series)","12.7 upbm affinity estimate (log intensity, higher = more binding, comparable within an allelic series)","11.8 upbm affinity estimate (log intensity, higher = more binding, comparable within an allelic series)","9.27 upbm affinity estimate (log intensity, higher = more binding, comparable within an allelic series)","11.5 upbm affinity estimate (log intensity, higher = more binding, comparable within an allelic series)","10.8 upbm affinity estimate (log intensity, higher = more binding, comparable within an allelic series)","11.1 upbm affinity estimate (log intensity, higher = more binding, comparable within an allelic series)","10.3 upbm affinity estimate (log intensity, higher = more binding, comparable within an allelic series)","7.98 upbm affinity estimate (log intensity, higher = more binding, comparable within an allelic series)","7.89 upbm affinity estimate (log intensity, higher = more binding, comparable within an allelic series)","12.5 upbm affinity estimate (log intensity, higher = more binding, comparable within an allelic series)","8.62 upbm affinity estimate (log intensity, higher = more binding, comparable within an allelic series)"
AATTAATT,"13.4 upbm affinity estimate (log intensity, higher = more binding, comparable within an allelic series)","12.8 upbm affinity estimate (log intensity, higher = more binding, comparable within an allelic series)","14.3 upbm affinity estimate (log intensity, higher = more binding, comparable within an allelic series)","13.2 upbm affinity estimate (log intensity, higher = more binding, comparable within an allelic series)","13.3 upbm affinity estimate (log intensity, higher = more binding, comparable within an allelic series)","12.4 upbm affinity estimate (log intensity, higher = more binding, comparable within an allelic series)","8.51 upbm affinity estimate (log intensity, higher = more binding, comparable within an allelic series)","10.3 upbm affinity estimate (log intensity, higher = more binding, comparable within an allelic series)","12 upbm affinity estimate (log intensity, higher = more binding, comparable within an allelic series)","13 upbm affinity estimate (log intensity, higher = more binding, comparable within an allelic series)","12.1 upbm affinity estimate (log intensity, higher = more binding, comparable within an allelic series)","10.3 upbm affinity estimate (log intensity, higher = more binding, comparable within an allelic series)","12.2 upbm affinity estimate (log intensity, higher = more binding, comparable within an allelic series)","11.3 upbm affinity estimate (log intensity, higher = more binding, comparable within an allelic series)","11.8 upbm affinity estimate (log intensity, higher = more binding, comparable within an allelic series)","10.9 upbm affinity estimate (log intensity, higher = more binding, comparable within an allelic series)","8.05 upbm affinity estimate (log intensity, higher = more binding, comparable within an allelic series)","8.57 upbm affinity estimate (log intensity, higher = more binding, comparable within an allelic series)","13 upbm affinity estimate (log intensity, higher = more binding, comparable within an allelic series)","8.78 upbm affinity estimate (log intensity, higher = more binding, comparable within an allelic series)"
CATAATTA,"12.9 upbm affinity estimate (log intensity, higher = more binding, comparable within an allelic series)","12.4 upbm affinity estimate (log intensity, higher = more binding, comparable within an allelic series)","13.7 upbm affinity estimate (log intensity, higher = more binding, comparable within an allelic series)","12.9 upbm affinity estimate (log intensity, higher = more binding, comparable within an allelic series)","12.8 upbm affinity estimate (log intensity, higher = more binding, comparable within an allelic series)","12 upbm affinity estimate (log intensity, higher = more binding, comparable within an allelic series)","8.61 upbm affinity estimate (log intensity, higher = more binding, comparable within an allelic series)","10 upbm affinity estimate (log intensity, higher = more binding, comparable within an allelic series)","11.6 upbm affinity estimate (log intensity, higher = more binding, comparable within an allelic series)","12.6 upbm affinity estimate (log intensity, higher = more binding, comparable within an allelic series)","11.8 upbm affinity estimate (log intensity, higher = more binding, comparable within an allelic series)","9.21 upbm affinity estimate (log intensity, higher = more binding, comparable within an allelic series)","11.5 upbm affinity estimate (log intensity, higher = more binding, comparable within an allelic series)","10.8 upbm affinity estimate (log intensity, higher = more binding, comparable within an allelic series)","11.3 upbm affinity estimate (log intensity, higher = more binding, comparable within an allelic series)","10.4 upbm affinity estimate (log intensity, higher = more binding, comparable within an allelic series)","8.12 upbm affinity estimate (log intensity, higher = more binding, comparable within an allelic series)","7.94 upbm affinity estimate (log intensity, higher = more binding, comparable within an allelic series)","12.6 upbm affinity estimate (log intensity, higher = more binding, comparable within an allelic series)","8.73 upbm affinity estimate (log intensity, higher = more binding, comparable within an allelic series)"
GCAATTAA,"12.6 upbm affinity estimate (log intensity, higher = more binding, comparable within an allelic series)","12.1 upbm affinity estimate (log intensity, higher = more binding, comparable within an allelic series)","13.3 upbm affinity estimate (log intensity, higher = more binding, comparable within an allelic series)","12.7 upbm affinity estimate (log intensity, higher = more binding, comparable within an allelic series)","13.2 upbm affinity estimate (log intensity, higher = more binding, comparable within an allelic series)","11.6 upbm affinity estimate (log intensity, higher = more binding, comparable within an allelic series)","8.37 upbm affinity estimate (log intensity, higher = more binding, comparable within an allelic series)","9.65 upbm affinity estimate (log intensity, higher = more binding, comparable within an allelic series)","11.3 upbm affinity estimate (log intensity, higher = more binding, comparable within an allelic series)","12.4 upbm affinity estimate (log intensity, higher = more binding, comparable within an allelic series)","11.5 upbm affinity estimate (log intensity, higher = more binding, comparable within an allelic series)","9.34 upbm affinity estimate (log intensity, higher = more binding, comparable within an allelic series)","11.6 upbm affinity estimate (log intensity, higher = more binding, comparable within an allelic series)","10.7 upbm affinity estimate (log intensity, higher = more binding, comparable within an allelic series)","11.2 upbm affinity estimate (log intensity, higher = more binding, comparable within an allelic series)","10.2 upbm affinity estimate (log intensity, higher = more binding, comparable within an allelic series)","7.72 upbm affinity estimate (log intensity, higher = more binding, comparable within an allelic series)","7.72 upbm affinity estimate (log intensity, higher = more binding, comparable within an allelic series)","12.2 upbm affinity estimate (log intensity, higher = more binding, comparable within an allelic series)","8.51 upbm affinity estimate (log intensity, higher = more binding, comparable within an allelic series)"
